Laboratory results from the supplement of paper PMC10849652.
Of roughly 7,900 targets only a part is listed; those with a hit were picked by preference. About 0.6% of all pairs of compound and target were hits.

compound: CCN(CC)Cc1ccc2cc(COC(=O)Nc3ccc(C(=O)NO)cc3)ccc2c1 [givinostat]; experiment: log2 fold change, soluble protein after heating vs DMSO (PISA); higher = thermal stabilisation; K562 cells, 10 uM, 30 min; active = over 0.2 and 3.5 SD of the protein, either way, in both replicates (recomputed)
How it was run: (§1)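 Values are thermal stability changes relative to control samples and are taken from duplicates. They are stated as log2 fold changes. Before quantification by TMTpro 16plex LC-MS/MS with equalised channel sums, K562 cells at 2×10^6 cells/mL were treated with 10 μM compound for 30 min, heated in aliquots for 3 min across 48°C-58°C, pooled, extracted in PBS with 0.5% NP-40 at 4°C, and centrifuged at 21,000xg for 90 min to give the soluble supernatant.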

Chain of UniProt Q05655 (Q05655 whole entry, looked up): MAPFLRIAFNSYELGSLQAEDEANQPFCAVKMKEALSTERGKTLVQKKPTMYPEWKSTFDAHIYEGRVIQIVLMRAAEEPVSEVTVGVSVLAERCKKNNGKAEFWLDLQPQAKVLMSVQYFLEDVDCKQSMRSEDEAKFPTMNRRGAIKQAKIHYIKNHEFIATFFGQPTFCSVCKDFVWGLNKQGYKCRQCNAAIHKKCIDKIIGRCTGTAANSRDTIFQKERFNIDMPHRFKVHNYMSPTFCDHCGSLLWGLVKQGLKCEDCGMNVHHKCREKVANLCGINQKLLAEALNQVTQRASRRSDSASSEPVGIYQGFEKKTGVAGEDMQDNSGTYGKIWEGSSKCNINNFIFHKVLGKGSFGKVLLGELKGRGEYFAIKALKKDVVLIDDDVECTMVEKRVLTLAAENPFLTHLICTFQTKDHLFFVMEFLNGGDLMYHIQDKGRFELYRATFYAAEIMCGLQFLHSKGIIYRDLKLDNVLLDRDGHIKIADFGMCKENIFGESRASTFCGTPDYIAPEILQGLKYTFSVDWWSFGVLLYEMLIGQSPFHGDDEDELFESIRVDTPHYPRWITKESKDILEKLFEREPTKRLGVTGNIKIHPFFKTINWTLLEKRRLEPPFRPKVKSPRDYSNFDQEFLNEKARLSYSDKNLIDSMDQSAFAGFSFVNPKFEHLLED
Chain of UniProt P35998 (P35998 whole entry, looked up): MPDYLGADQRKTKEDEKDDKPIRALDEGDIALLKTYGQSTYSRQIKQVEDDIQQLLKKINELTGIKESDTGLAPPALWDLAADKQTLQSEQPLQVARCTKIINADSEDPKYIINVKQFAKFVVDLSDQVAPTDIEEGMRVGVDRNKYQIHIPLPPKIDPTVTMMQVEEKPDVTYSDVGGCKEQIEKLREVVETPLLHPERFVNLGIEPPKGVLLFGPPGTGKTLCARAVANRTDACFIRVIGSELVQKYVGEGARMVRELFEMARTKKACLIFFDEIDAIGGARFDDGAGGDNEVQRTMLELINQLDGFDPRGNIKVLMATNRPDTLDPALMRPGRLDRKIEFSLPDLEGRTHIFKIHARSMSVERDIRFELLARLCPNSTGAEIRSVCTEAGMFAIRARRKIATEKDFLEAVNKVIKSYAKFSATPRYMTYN
Chain of UniProt Q8NCC3 (Q8NCC3 whole entry, looked up): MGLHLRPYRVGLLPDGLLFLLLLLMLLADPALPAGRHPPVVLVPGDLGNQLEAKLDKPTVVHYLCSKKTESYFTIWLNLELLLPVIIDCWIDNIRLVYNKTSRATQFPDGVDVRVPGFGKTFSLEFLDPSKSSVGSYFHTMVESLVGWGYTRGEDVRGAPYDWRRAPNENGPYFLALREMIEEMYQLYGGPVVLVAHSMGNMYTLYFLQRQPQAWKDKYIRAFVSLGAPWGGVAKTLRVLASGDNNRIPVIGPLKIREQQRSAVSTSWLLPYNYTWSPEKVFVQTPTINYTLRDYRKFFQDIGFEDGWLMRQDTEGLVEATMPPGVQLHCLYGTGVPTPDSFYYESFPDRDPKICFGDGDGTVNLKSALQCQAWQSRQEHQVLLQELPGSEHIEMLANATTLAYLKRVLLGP
Chain of UniProt Q15185 (Q15185 whole entry, looked up): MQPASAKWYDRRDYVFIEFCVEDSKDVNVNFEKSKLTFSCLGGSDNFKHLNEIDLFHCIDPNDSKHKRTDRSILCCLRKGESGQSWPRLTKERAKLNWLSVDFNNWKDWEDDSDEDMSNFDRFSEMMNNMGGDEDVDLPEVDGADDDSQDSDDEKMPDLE
Chain of UniProt P31321 (P31321 whole entry, looked up): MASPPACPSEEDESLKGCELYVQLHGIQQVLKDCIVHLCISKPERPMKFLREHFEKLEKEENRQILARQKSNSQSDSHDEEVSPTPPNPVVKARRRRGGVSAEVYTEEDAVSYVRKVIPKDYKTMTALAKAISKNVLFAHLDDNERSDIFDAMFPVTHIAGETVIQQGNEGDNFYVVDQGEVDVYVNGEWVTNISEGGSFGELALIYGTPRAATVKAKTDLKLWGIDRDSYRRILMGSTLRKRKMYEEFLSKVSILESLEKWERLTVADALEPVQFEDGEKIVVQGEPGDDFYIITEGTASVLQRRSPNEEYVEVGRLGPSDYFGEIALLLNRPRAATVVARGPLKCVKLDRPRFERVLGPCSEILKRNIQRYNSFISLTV
Chain of UniProt Q9H814 (Q9H814 whole entry, looked up): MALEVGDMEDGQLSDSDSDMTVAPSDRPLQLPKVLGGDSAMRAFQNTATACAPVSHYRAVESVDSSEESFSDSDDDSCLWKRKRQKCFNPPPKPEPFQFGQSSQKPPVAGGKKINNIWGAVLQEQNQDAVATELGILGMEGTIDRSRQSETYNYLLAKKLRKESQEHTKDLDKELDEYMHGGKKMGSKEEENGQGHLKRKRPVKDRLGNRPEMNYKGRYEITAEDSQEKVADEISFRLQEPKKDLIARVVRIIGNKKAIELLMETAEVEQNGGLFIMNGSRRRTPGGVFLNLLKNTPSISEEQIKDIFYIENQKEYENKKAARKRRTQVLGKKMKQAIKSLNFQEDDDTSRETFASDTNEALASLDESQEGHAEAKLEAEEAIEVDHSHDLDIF
Chain of UniProt Q6L8Q7 (Q6L8Q7 whole entry, looked up): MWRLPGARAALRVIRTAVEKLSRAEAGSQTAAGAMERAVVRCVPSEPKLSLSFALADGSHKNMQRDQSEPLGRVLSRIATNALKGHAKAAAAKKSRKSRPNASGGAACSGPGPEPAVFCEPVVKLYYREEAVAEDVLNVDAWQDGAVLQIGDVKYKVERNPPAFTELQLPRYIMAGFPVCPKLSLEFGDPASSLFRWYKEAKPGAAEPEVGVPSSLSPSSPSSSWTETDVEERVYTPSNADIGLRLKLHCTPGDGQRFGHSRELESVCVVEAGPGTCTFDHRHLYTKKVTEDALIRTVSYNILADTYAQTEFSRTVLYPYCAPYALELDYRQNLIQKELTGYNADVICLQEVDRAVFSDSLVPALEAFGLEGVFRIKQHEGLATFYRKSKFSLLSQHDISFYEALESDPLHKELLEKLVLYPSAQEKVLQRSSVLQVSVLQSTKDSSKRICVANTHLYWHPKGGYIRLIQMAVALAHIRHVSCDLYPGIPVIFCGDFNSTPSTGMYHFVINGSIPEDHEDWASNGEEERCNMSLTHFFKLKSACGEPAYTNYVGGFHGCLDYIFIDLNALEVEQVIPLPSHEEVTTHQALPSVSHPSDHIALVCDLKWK
Chain of UniProt P78356 (P78356 whole entry, looked up): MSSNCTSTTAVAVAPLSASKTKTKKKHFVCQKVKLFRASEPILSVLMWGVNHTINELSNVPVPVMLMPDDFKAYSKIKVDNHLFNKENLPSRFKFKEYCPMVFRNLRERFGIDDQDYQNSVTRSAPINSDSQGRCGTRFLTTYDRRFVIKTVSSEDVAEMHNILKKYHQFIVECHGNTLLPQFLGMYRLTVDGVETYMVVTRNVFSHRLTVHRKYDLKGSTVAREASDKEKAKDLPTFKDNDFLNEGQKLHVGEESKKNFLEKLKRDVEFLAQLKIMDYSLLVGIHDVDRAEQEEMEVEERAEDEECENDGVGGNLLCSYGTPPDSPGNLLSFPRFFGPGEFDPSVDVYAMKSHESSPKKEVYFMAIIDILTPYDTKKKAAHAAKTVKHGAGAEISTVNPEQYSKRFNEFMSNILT
Chain of UniProt O00625 (O00625 whole entry, looked up): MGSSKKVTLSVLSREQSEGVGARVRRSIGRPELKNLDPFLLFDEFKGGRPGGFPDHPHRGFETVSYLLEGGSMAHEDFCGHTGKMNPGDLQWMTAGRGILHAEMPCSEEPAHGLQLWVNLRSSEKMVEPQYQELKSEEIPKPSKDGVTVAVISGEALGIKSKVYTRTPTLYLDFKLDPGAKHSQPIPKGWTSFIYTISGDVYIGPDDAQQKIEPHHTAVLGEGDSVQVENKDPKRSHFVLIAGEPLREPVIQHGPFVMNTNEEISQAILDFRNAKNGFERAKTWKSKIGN
Chain of UniProt Q9Y5Y5 (Q9Y5Y5 whole entry, looked up): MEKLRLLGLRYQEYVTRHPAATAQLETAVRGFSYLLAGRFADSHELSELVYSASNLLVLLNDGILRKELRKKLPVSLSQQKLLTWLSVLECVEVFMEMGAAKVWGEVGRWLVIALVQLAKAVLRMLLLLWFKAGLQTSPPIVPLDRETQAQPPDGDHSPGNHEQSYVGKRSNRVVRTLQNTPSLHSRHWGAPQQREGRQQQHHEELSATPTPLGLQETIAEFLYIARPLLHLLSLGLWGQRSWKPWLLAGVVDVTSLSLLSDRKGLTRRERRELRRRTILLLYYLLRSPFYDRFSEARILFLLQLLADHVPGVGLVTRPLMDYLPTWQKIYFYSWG
Chain of UniProt O43164 (O43164 whole entry, looked up): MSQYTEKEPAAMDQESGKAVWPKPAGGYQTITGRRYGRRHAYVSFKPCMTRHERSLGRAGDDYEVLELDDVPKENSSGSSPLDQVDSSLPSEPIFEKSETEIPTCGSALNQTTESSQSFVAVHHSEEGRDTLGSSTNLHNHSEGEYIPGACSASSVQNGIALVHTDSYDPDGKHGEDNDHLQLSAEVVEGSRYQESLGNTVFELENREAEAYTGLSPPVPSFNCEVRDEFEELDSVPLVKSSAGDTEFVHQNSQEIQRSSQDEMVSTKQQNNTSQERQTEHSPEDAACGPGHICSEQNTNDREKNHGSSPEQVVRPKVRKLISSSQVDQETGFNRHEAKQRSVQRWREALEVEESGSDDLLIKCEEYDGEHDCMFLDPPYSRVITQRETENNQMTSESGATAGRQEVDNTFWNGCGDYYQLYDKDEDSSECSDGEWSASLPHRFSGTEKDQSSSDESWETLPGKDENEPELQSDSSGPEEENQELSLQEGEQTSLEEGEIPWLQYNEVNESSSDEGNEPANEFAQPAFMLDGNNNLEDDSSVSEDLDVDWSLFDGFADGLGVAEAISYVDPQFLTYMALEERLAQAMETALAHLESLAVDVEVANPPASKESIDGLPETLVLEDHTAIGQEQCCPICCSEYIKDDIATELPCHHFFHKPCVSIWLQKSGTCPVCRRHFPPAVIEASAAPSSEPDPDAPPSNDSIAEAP

log2 fold change, inactive:
PRPF40A (UniProt O75400) 0.156, PHAX (UniProt Q9H814) -0.076, PDPK1 (UniProt O15530) 0.032, PDE4DIP isoform 4 (UniProt Q5VU43) 0.021, PIR (UniProt O00625) -0.146, PSMC2 (UniProt P35998) -0.032, PEX16 isoform 2 (UniProt Q9Y5Y5) 0.006, PLEKHM2 (UniProt Q8IWE5) 0.177, PRIM1 (UniProt P49642) 0.031, PRPF31 (UniProt Q8WWY3) 0.065, PCNT (UniProt O95613) 0.255, PTGR2 (UniProt Q8N8N7) 0.139, PSMC5 (UniProt P62195) -0.082, PRKCA (UniProt P17252) -0.02, PRMT3 (UniProt O60678) -0.013, PARN (UniProt O95453) 0.059, PRKAA1 isoform 2 (UniProt Q13131) -0.014, PJA2 (UniProt O43164) 0.017, PRPF3 (UniProt O43395) 0.086, PITRM1 isoform 2 (UniProt Q5JRX3) -0.047, PLA2G15 (UniProt Q8NCC3) 0.019, PIP4K2B (UniProt P78356) -0.076, PDE2A (UniProt O00408) -0.043, PIP4P2 (UniProt Q8N4L2) -0.067, PRKCD (UniProt Q05655) -0.021, PLCB3 (UniProt Q01970) -0.014, POLR2B (UniProt P30876) -0.005, PPIL4 (UniProt Q8WUA2) 0.045, PCTP (UniProt Q9UKL6) -0.035, PDE12 (UniProt Q6L8Q7) -0.027, PPP1R12A (UniProt O14974) 0.048, PIP4P1 isoform 2 (UniProt Q86T03) -0.037, PDS5B (UniProt Q9NTI5) 0.135, PTGES3 (UniProt Q15185) 0.026, PLBD2 (UniProt Q8NHP8) 0.004, PRKAR1B (UniProt P31321) -0.036, PSMD2 (UniProt Q13200) -0.048

compound: CCN(CCCOc1ccc2c(Nc3cc(CC(=O)Nc4cccc(F)c4)[nH]n3)ncnc2c1)CCOP(=O)(O)O [barasertib]; experiment: as above
How it was run: as §1

log2 fold change, inactive:
PRPF40A (UniProt O75400) 0, PHAX (UniProt Q9H814) -0.008, PDPK1 (UniProt O15530) 0.035, PDE4DIP isoform 4 (UniProt Q5VU43) 0.083, PIR (UniProt O00625) 0.007, PSMC2 (UniProt P35998) -0.053, PEX16 isoform 2 (UniProt Q9Y5Y5) -0.007, PLEKHM2 (UniProt Q8IWE5) 0.076, PRIM1 (UniProt P49642) 0.056, PRPF31 (UniProt Q8WWY3) 0.096, PCNT (UniProt O95613) 0.045, PTGR2 (UniProt Q8N8N7) 0, PSMC5 (UniProt P62195) -0.034, PRKCA (UniProt P17252) 0.025, PRMT3 (UniProt O60678) 0.035, PARN (UniProt O95453) 0.057, PRKAA1 isoform 2 (UniProt Q13131) 0.016, PJA2 (UniProt O43164) -0.004, PRPF3 (UniProt O43395) 0.028, PITRM1 isoform 2 (UniProt Q5JRX3) -0.03, PLA2G15 (UniProt Q8NCC3) 0.024, PIP4K2B (UniProt P78356) 0.004, PDE2A (UniProt O00408) 0.011, PIP4P2 (UniProt Q8N4L2) 0, PRKCD (UniProt Q05655) 0.023, PLCB3 (UniProt Q01970) 0.018, POLR2B (UniProt P30876) 0.008, PPIL4 (UniProt Q8WUA2) 0, PCTP (UniProt Q9UKL6) 0.013, PDE12 (UniProt Q6L8Q7) 0.014, PPP1R12A (UniProt O14974) 0.066, PIP4P1 isoform 2 (UniProt Q86T03) 0.001, PDS5B (UniProt Q9NTI5) 0.047, PTGES3 (UniProt Q15185) 0.064, PLBD2 (UniProt Q8NHP8) -0.013, PRKAR1B (UniProt P31321) -0.12, PSMD2 (UniProt Q13200) -0.057
